Assay outcomes as filed in PubChem.
This is a sample that favours compounds with a hit; in the whole collection about 1.7% have one here.
Vif inh: HIV Vif inhibition; HEK293T cells, Vif self-association by quenched fluorescence, imaging, 24 h; inhibition, % at 7.49 µM; 340,000 tested, 0.35% active; AID 602346; in the data active = inhibition above about 50%, passing the limit was not always enough
ARNT-TACC3 inh: disruptors of human ARNT/TACC3 interaction; Q9Y6A5; AlphaScreen His-ARNT PAS-B/GST-TACC3 binding, luminescence; TACC3 fragment carries E629A point mutation; inhibition, % at 9.99 µM; 390,000 tested, 0.66% active;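 active = mean inhibition of replicates at least 50% and at least half of replicates each reaching 50%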
Glyco luc inh: N-linked glycosylation inhibition. D54 ERlucT glycosylation luciferase reporter, 24 h; percent of 100 nM tunicamycin response. reporter increase, % at 12.5 µM. 360,000 tested, 0.23% active;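 active = mean luciferase reporter signal, scaled so untreated is 0 and the glycosylation-blocking control 100, at or above a set limit in every replicate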;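 also: luciferase carries N-glycosylation sites so blocking glycosylation raises the light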
Cardio protect: modulators protecting cardiomyocytes from myocardial damage. protection from H2O2 cell death, % at 20 µM. 360,000 tested, 0.63% active. AID 588492. H9c2 cardiomyocytes, H2O2 injury protection, ATPLite, 2 h;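 active = compounds giving at least 50% protection of heart cells from peroxide-induced death in the single-dose screen, raw or plate-pattern-corrected value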
aDG glyco up: increases alpha dystroglycan glycosylation; 360,000 tested, 0.22% active; Pro5-aDG cells, alpha-DG glycosylation AlphaScreen (IIH6); 0% Pro5, 100% B10-LARGE cell signal; activation, % at 10 µM;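 active = activation of at least 8% versus controls, or a plate z-score of at least 8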;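 also: Pro5 are CHO cells carrying HIG-tagged alpha-DG that lacks glycosylation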
Of the large screens only hits and unclear results are named; the others gave an inactive call; ! = repeats disagree.

O=C1NC(c2ccc(Cl)c([N+](=O)[O-])c2)Nc2ccccc21 (stereo not given)	Cardio protect 55
Cc1c(Cl)cnc(NC(=O)COC(=O)c2ccc([N+](=O)[O-])s2)c1Cl	Cardio protect 67.6 (no result: ARNT-TACC3 inh)
O=C1Nc2ccccc2/C1=N/N=C/c1ccc(-c2ccc([N+](=O)[O-])cc2)o1	Vif inh 53.7
O=C(OCCc1ccccc1)c1cc(O)c(O)c(O)c1	Vif inh 51
O=C(Cn1c(=O)oc2cc(S(=O)(=O)N3CCCCC3)ccc21)N1CCc2ccccc21	Vif inh 53
COc1ccc(-c2cc(NC(C)=O)c3ncc(-c4cccc(C(C)=O)c4)n3c2)cc1OC	Cardio protect 110.7 (no result: Vif inh, ARNT-TACC3 inh)
CO[C@@H]1CN(C)C(=O)c2ccc(NS(=O)(=O)c3ccc(C)cc3)cc2OC[C@@H](C)N(Cc2ccccn2)C[C@H]1C	ARNT-TACC3 inh active (no result: Vif inh, Glyco luc inh, Cardio protect, aDG glyco up)
COc1ccccc1NC(=O)Nc1nc(C(N)Cc2ccc(Cl)cc2)cs1 (stereo not given)	none (no result: ARNT-TACC3 inh)
CCNC(=O)C[C@@H]1CC[C@H]2[C@@H](COC[C@@H](O)CN2S(=O)(=O)c2ccccc2F)O1	none (no result: Vif inh, Glyco luc inh, Cardio protect, aDG glyco up)
O=C(C[C@@H]1C[C@H]2c3cc(NC(=O)Nc4ccccc4)ccc3O[C@H]2[C@H](CO)O1)NCC1CC1	none (no result: Vif inh, Glyco luc inh, Cardio protect, aDG glyco up)
C[C@@H]1CN([C@H](C)CO)C(=O)c2cc(NC(=O)C3CCCCC3)ccc2O[C@@H](C)CCCCO[C@@H]1CN(C)C(=O)CCCN(C)C	none (no result: Vif inh, Glyco luc inh, Cardio protect, aDG glyco up)
Cc1cc(NC(=O)CSc2nnc(-c3ccco3)o2)no1	ARNT-TACC3 inh 59.0
Cc1noc(C)c1S(=O)(=O)N(C)C[C@@H]1Oc2ccc(NC(=O)NC(C)C)cc2CC(=O)N([C@H](C)CO)C[C@H]1C	none (no result: Vif inh, Glyco luc inh, Cardio protect, aDG glyco up)
Oc1cccc(C=NNc2ccccn2)c1	none
Cc1cc(-c2c(C)[nH]n(-c3ccc(Cl)cc3)c2=O)n[nH]1	ARNT-TACC3 inh 57
Cc1cc(C)cc(NC(=O)/C=C/c2ccc([N+](=O)[O-])s2)c1	Vif inh 96
O=c1[nH]c2cccnc2c2ccsc12	Cardio protect 58
COc1ccc(NC(=O)Nc2ccc3c(c2)C(=O)N([C@@H](C)CO)C[C@H](C)[C@H](CN(C)Cc2ccc4c(c2)OCO4)O3)cc1	none (no result: Vif inh, Glyco luc inh, Cardio protect, aDG glyco up)
C[C@@H]1CCCCO[C@@H](CN(C)Cc2ccccc2)[C@H](C)CN([C@H](C)CO)C(=O)c2cc(NC(=O)CCCN(C)C)ccc2O1	none (no result: Vif inh, Glyco luc inh, Cardio protect, aDG glyco up)
CO[C@H]1CN(C)C(=O)c2cc(NC(=O)Nc3ccccc3)ccc2OC[C@@H](C)N(C(=O)CN(C)C)C[C@H]1C	none (no result: Vif inh, Glyco luc inh, Cardio protect, aDG glyco up)
CCN1CCN(c2ncnc3c2c(-c2ccccc2)cn3-c2ccc(F)cc2)CC1	none
Cc1ccc(-c2cnc3c(c2)C(=O)N([C@@H](C)CO)C[C@H](C)[C@@H](CN(C)CC2CCCC2)O3)cc1	none (no result: Vif inh, Glyco luc inh, Cardio protect, aDG glyco up)
COc1ccc2cc(CCNS(=O)(=O)c3ccc(NC(C)=O)cc3)c(=O)[nH]c2c1	Vif inh 57
Cc1cccc(S(=O)(=O)N2C[C@H](O)COC[C@H]3O[C@@H](CC(=O)N4CCN(C)CC4)CC[C@@H]32)c1	none (no result: Vif inh, Glyco luc inh, Cardio protect, aDG glyco up)
CCOC(=O)CNC(=O)c1ccc2[nH]c3c(c2c1)CCCC3	Vif inh 71.9
C[C@@H]1CCCCO[C@@H](CN(C)C(=O)c2ccccc2)[C@@H](C)CN([C@H](C)CO)C(=O)c2cc(NC(=O)Nc3ccc(F)cc3)ccc2O1	none (no result: Vif inh, Glyco luc inh, Cardio protect, aDG glyco up)
CC(=O)Nc1cccc(-c2cc(NC(C)=O)c3ncc(-c4cccc(C(C)=O)c4)n3c2)c1	Cardio protect 59.3 (no result: ARNT-TACC3 inh)
O=C(Nc1ccccc1O)c1ccc(NS(=O)(=O)c2cccc3cccnc23)cc1	Glyco luc inh 83.4
COc1cc2c(cc1OC)C(c1ccccc1)N(C(=O)c1ccccc1)CC2 (stereo not given)	Glyco luc inh 34
COc1ccc(-n2nnnc2SCC(=O)c2ccc(O)c(O)c2)cc1	Cardio protect 59.8
CCC(=O)N(C)C[C@@H]1Oc2cc(-c3ccccc3OC)ccc2S(=O)(=O)N([C@@H](C)CO)C[C@H]1C	none (no result: Vif inh, Glyco luc inh, Cardio protect, aDG glyco up)
CCCC#Cc1cnc2c(c1)C(=O)N([C@@H](C)CO)C[C@@H](C)[C@H](CN(C)C)O2	none (no result: Vif inh, Glyco luc inh, Cardio protect, aDG glyco up)
C[C@H](NC(=O)C[C@@H]1CC[C@H]2[C@@H](COc3ccc(NS(=O)(=O)c4ccc(Cl)cc4)cc3C(=O)N2C)O1)c1ccccc1	none (no result: Vif inh, Glyco luc inh, Cardio protect, aDG glyco up)
Cc1cc(S(=O)(=O)N2CCOCC2)ccc1OCC(=O)N1CCCCC1	none
COc1ccc(NC(=S)N2CCN(C/C=C/c3ccccc3)CC2)cc1OC	Vif inh 65
C[C@H]1CN([C@@H](C)CO)C(=O)c2cccc(NC(=O)NC3CCCCC3)c2O[C@@H]1CN(C)S(C)(=O)=O	none (no result: Vif inh, Glyco luc inh, Cardio protect, aDG glyco up)
FC(F)(F)c1cccc(-c2nn[nH]n2)c1	none
N#CC(=Cc1ccccn1)c1nc(-c2ccc(Cl)cc2)cs1	Vif inh 103, Glyco luc inh 42 (no result: ARNT-TACC3 inh)
COc1ccc(OC)c(C2C3=C(COC3=O)Nc3cc4c(cc32)OCO4)c1 (stereo not given)	Vif inh 72
O=c1oc2ccc3ccccc3c2cc1-c1nnc(-c2ccccc2)o1	Cardio protect 80.5
Cc1ccc(OCCNC(=O)C(=O)NCc2ccco2)cc1	Glyco luc inh 26 (no result: ARNT-TACC3 inh)
CN(/C(=N\S(=O)(=O)c1ccccc1)C(F)(F)F)c1ccccc1	Vif inh 64.2
Oc1c(Br)cc(Br)cc1C=Nc1ccc2c(c1)OCCO2	Cardio protect 84.2
CCCCN1C(=O)/C(=C/C=C2\Oc3ccccc3N2CC)SC1=S	Vif inh 69.3
O=C(NCc1nc2ccccc2[nH]1)C1=C[C@H](c2ccc(Br)cc2)C[C@H](OCCCCO)O1	none (no result: Vif inh, Glyco luc inh, Cardio protect, aDG glyco up)
COc1cc2sc(-c3ccc(S(C)(=O)=O)cc3)c(C#CCO)c2cc1OC	Cardio protect 53.3
COc1ccccc1C(=O)Nc1ccc2c(c1)OC[C@@H](C)NC[C@H](C)[C@H](OC)CN(C)C2=O	none (no result: Vif inh, Glyco luc inh, Cardio protect, aDG glyco up)
Cc1cc(C)cc(OCC(=O)NNC(=O)c2ccccn2)c1	ARNT-TACC3 inh 68, Cardio protect 78
Cc1cc(C(=O)Nc2cccc3c2O[C@H](CN(C)S(=O)(=O)c2cccs2)[C@@H](C)CN([C@@H](C)CO)C3=O)n(C)n1	none (no result: Vif inh, Glyco luc inh, Cardio protect, aDG glyco up)
Cc1ccc(S(=O)(=O)/N=C(\c2ccccc2)N(C)S(=O)(=O)c2ccccc2)cc1	none
CC(=O)c1ccc(OCC(O)CN2CCN(Cc3ccc4c(c3)OCO4)CC2)cc1 (stereo not given)	none
C/C=C/c1ccc([C@@H]2[C@H](CO)N(Cc3ccccn3)[C@H]2CNC(C)=O)cc1	ARNT-TACC3 inh 37.2 (no result: Vif inh, Glyco luc inh, Cardio protect, aDG glyco up)
O=C(NNC(=O)C12CC3CC(CC(C3)C1)C2)c1ccccn1	ARNT-TACC3 inh 75
O=C(Nc1ccc2nc(-c3ccco3)c(-c3ccco3)nc2c1)N1CCN(c2ccccn2)CC1	Cardio protect 116.6
CSc1ccccc1NC(=O)c1cc(S(=O)(=O)N(C)C)ccc1N1CCCC1	none
CCCNC(=O)c1ccc2c(=O)c(O)c(-c3ccsc3)[nH]c2c1	Cardio protect 51
FC(F)(F)c1nnc2c(Sc3ccc(Cl)cc3)nc3ccccc3n12	Glyco luc inh 30.5
COC(=O)c1ccc(C2/C(=C(\O)c3cccc(OC)c3)C(=O)C(=O)N2CCCN(C)C)cc1 (stereo not given)	ARNT-TACC3 inh 59
CCN(CC)c1ccc2cc(-c3nc4ccccc4[nH]3)c(=O)oc2c1	none (no result: Vif inh)
CCC(=O)Nc1ccc2c(c1)C(=O)N(C)C[C@H](OC)[C@H](C)CN(C(=O)Cc1cccnc1)[C@H](C)CO2	none (no result: Vif inh, Glyco luc inh, Cardio protect, aDG glyco up)
O=C(/C=C/c1ccncc1)c1ccc2c(c1)OCCO2	Glyco luc inh 70
